High-throughput results (PubChem BioAssay)
Hits are enriched below; roughly 4% of the tested compounds scored in any of these assays.
CF NFkB inh = inhibitors of PAF-induced NF-kB signaling, primary screen, cell-based, GFP fluorescence, uHTS. inhibition, % at 5 µM. hit rate 0.86% among 360,000. KKLEB NF-kB-GFP reporter, GFP fluorescence overnight;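 active means at least 50% inhibition at 5 µM, scaled per plate between neutral and stimulator controls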;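 further: PAF is a Pseudomonas aeruginosa culture filtrate used as stimulus; plate controls were PAF-stimulated DMSO wells for no effect and unstimulated DMSO wells for full effect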
Peg3 prom inh = Peg3 promoter-driven luciferase inhibitors, primary screen, cell-based, HeLa, luciferase luminescence; HeLa PEG-Prom luciferase reporter, overnight; inhibition, % at 20 µM; hit rate 1.7% among 360,000;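 active means inhibition of at least 50% at 20 µM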
TROY signal inh = inhibitors of TROY-driven NF-kB signaling, primary screen, Q293 LMP1-TROYcd cells, NF-kB luciferase, uHTS; Q293 LMP1-TROYcd NF-kB luciferase reporter, 4 h; inhibition, % at 10 µM; hit rate 0.98% among 360,000;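 active means compounds whose plate-normalised and pattern-corrected inhibition of the luciferase reporter signal at the single screening dose is 50% or more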
KKLEB tox = cytotoxicity in KKLEB CF airway cells, primary screen, cytotoxicity control for CF NF-kB inhibitor project, cell-based, uHTS, fluorescence assay plates; KKLEB CF airway cells viability, ATPlite luminescence, overnight; stronger effect = lower value; cells stimulated with P. aeruginosa culture filtrate; activity change (cytotoxicity), % at 5 µM; hit rate 0.36% among 360,000; AID 602141, 2011;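 active means corrected activity change at or below -50% at 5 µM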
TWEAK Fn14 block = inhibitors of TWEAK-Fn14 signaling, primary screen, luciferase reporter cells, uHTS; TWEAK-stimulated Fn14 reporter cells, luciferase luminescence, 8 h; inhibition, % at 10 µM; hit rate 2% among 360,000; in the data active means inhibition above about 50%
HIF-2a block = HIF-2a reporter inhibitors, primary screen, luminescence, 786-0 RCC cells. hit rate 0.72% among 360,000. inhibition, % at 18.8 µM. 786-0 RCC cells HIF-2a reporter, luciferase luminescence, overnight;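 active means inhibition of the luminescence signal of 40% or more relative to plate controls, in a single-dose primary screen at 18.75 µM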
Numbers without * were called inactive; . = not tested or not shown.

SMILES	CF NFkB inh	Peg3 prom inh	TROY signal inh	KKLEB tox	TWEAK Fn14 block	HIF-2a block
Cc1ccc(-c2csc(NC(=O)CSc3nnc4c(n3)[nH]c3ccccc34)n2)cc1	20	56*	30	-12	23	-31
Cc1ccc(CNc2ccc(N3CCOCC3)cc2)s1	-6	-172	50*	-1	9	-152
CCS(=O)(=O)c1ccc(N=Nc2ccc(O)c3ncccc23)c(OC)c1	45	48	39	-27	65*	12
COc1ccc(C)cc1S(=O)(=O)N(C)CC(=O)N1CCCCCC1	-7	75*	-17	6	34	7
CC(C)c1ccc(/C=C2\SC(=O)N(CC(=O)NC3C=CS(=O)(=O)C3)C2=O)cc1 (centres undefined)	-11	-18	-14	12	7	-67
Cc1nc(Nc2ccc(S(=O)(=O)N3CCCCC3C)cc2)c2nnn(Cc3ccccc3)c2n1 (centres undefined)	9	32	19	-3	66*	26
CC(=O)Oc1ccc2occ(C(=O)c3ccccc3)c2c1	-17	-307	-27	21	-5	-37
CSCCC(NC(=O)c1ccco1)C(=O)N1CC(C)OC(C)C1 (centres undefined)	1	3	5	17	8	7
CC(=O)c1ccc(NC(=O)Nc2ccc(Cl)cc2)cc1	-14	-262	-17	24	-13	-241
O=C(NCCO)c1cccc(Nc2nc(-c3ccccc3)c3cc(Cl)ccc3n2)c1	-27	14	22	-2	51*	20
CCCCN1C(=O)NC(c2ccc(OC)cc2)C(C(=O)OCc2ccccc2)=C1C (centres undefined)	0	9	-4	8	-5	-9
COc1cc(C(=O)NC(=S)Nc2csc(-c3ccc(F)cc3)n2)cc(OC)c1OC	10	-15	56*	-3	10	5
O[C@@H](c1cc(C(F)(F)F)nc2c(C(F)(F)F)cccc12)[C@H]1CCCCN1	16	103*	-12	-10	36	0
N#C/C(=C/c1ccc(O)c(O)c1)C(=O)NCc1ccc(Cl)cc1	-16	24	0	7	-7	5
CCCCNc1c(-c2ccc(SC3CCCCC3)c(OC)c2)nc2ccc(C)cn12	17	24	4	-10	6	-25
Cc1cc(Oc2ccc(N)cn2)cc(C)c1Cl	-1	-12	-5	-5	21	12
CCOc1ccc(-c2nc(-c3cccnc3)no2)cc1	-22	-104	0	-5	67*	-60
COc1ccc(-n2nc3cc(C)c(NC(=S)NC(=O)c4ccccc4C)cc3n2)cc1	55*	-239	-65	-59*	-84	-163
O=[N+]([O-])c1cccc(N=Nc2ccc(O)cc2O)c1	66*	-59	-15	-41	59*	-154
Cc1ccc(NC2=C(NC(=O)c3ccccc3)C(=O)c3ccccc3C2=O)cc1Cl	5	15	12	4	-1	-24
N=C1SCC(=O)N1c1ncc(Cc2ccc(F)cc2)s1	-40	5	33	5	103*	-22
CC(=O)c1ccc(-c2cccc(-c3nc4ccccn4c3NC3CCCCC3)c2)cc1	30	62*	17	-19	22	-76
Cc1ccccc1/C=C/C12NC(=O)CN1c1ccccc1C2(C)C (centres undefined)	6	-8	29	11	56*	-19
CC(C)(C)c1nn(-c2ccccc2)c2[nH]c(=O)c(CNCc3ccco3)cc12	-4	-10	24	12	7	27
COc1cc(OC)c(OC)cc1CNCCNC(=O)c1ccco1	6	9	5	-5	96*	10
COc1ccc(C2c3c(ncn(CCN4CCOCC4)c3=N)Oc3ccc4ccccc4c32)cc1 (centres undefined)	-14	60*	-5	-14	-13	20
CN(C)/C=N/C(=S)Nc1ccccc1F	-12	-70	.	8	74*	-67
COc1ccc(/C=C2\SC(=S)N(CCC(=O)Nc3ccccc3C(=O)O)C2=O)cc1	2	-24	50	2	24	71*
